# Laboratory results taken from PubChem BioAssay AID2240 (Broad Institute, 2010).
# About 100 (0.27%) of roughly 37,000 compounds were called active. The sample as a whole holds a higher share of actives than the screen did. A number with no mark means an inactive call. Rule as the data show it: active = inhibition above about 85%; inconclusive = no clear call, values can overlap the other calls; inactive = below about 68%.
# Experiment: inhibitors of MITF, primary screen, MITF inhibitor project, cell-based, luminescence (AID 2240);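 also: human melanocyte line stably carrying TRPM1 promoter luciferase reporter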
# Details: TRPM1 promoter luciferase, 24 h, active compounds read high, concentration not given here
row,SMILES,inhibition
1,Cc1cc(C)c(NC(=O)CSc2nnc(-c3ccccc3)n2-c2ccc(F)cc2)c(C)c1,15.6%
2,CS(=O)(=O)N(CC(=O)Nc1cc(C(F)(F)F)ccc1Cl)c1ccccc1Br,-1.7%
3,C[C@H](CO)N1C[C@H](C)[C@H](CN(C)CC2CC2)Oc2ccc(NC(=O)c3ccncc3)cc2C1=O,-11.7%
4,CCc1ccc2c(c1)c1nc3ccccc3nc1n2CC(=O)OC,-10.5%
5,COc1cc(NC(=S)NCCN2CCOCC2)c(OC)cc1Cl,17.1%
6,COc1ccc(S(=O)(=O)Nc2ccc3c(c2)CC(=O)N([C@@H](C)CO)C[C@@H](C)[C@@H](CN(C)C)O3)cc1,-7.94%
7,Cc1ccc(S(=O)(=O)Nc2cccc3c2O[C@H](CN(C)S(=O)(=O)c2cn(C)cn2)[C@H](C)CN([C@H](C)CO)C3=O)cc1,0.736%
8,CN(c1ccc(C(=O)NCc2ccccn2)cc1)S(C)(=O)=O,-16%
9,Cc1cc(C)c(C)c(Oc2coc3cc(OCC(=O)Nc4ccccc4Cl)ccc3c2=O)c1,-3.54%
10,c1ccc(Cn2c3ccccc3c3nnc(SCc4ccc5nonc5c4)nc32)cc1,20.6%
11,Cc1cc(N(CC(=O)Nc2ccc(C(F)(F)F)cc2)S(C)(=O)=O)ccc1Br,-4.48%
12,COc1ccc(NC(=O)Nc2cccc3c2O[C@@H](CN(C)S(=O)(=O)c2ccc(C)cc2)[C@H](C)CN([C@@H](C)CO)C3=O)cc1,-6.48%
13,Cc1ccc(S(=O)(=O)Nc2ccc3c(c2)C(=O)N([C@H](C)CO)C[C@@H](C)[C@H](CN(C)Cc2ccccc2)O3)cc1,-3.79%
14,C[C@@H]1CN([C@H](C)CO)C(=O)c2cccc(NS(=O)(=O)c3ccc(Cl)cc3)c2O[C@@H]1CN(C)C(=O)Nc1cccc2ccccc12,38.8%
15,CS(=O)(=O)N(CC(=O)Nc1ccc(Br)cc1)c1cc(Cl)c(Cl)cc1Cl,-6.97%
16,C[C@@H]1CN([C@@H](C)CO)C(=O)Cc2cc(NC(=O)Cc3ccccc3)ccc2O[C@@H]1CN(C)Cc1ccc2c(c1)OCO2,4.15%
17,Cc1ccc(-n2c(SCC(=O)Nc3cccc(C)c3C)nc3ccccc3c2=O)cc1,14.3%
18,Oc1c(Cl)cc(Cl)c(Cl)c1Cc1c(O)c(Cl)cc(Cl)c1Cl,93.7% (active)
19,Cc1noc(C)c1S(=O)(=O)N(C)C[C@H]1Oc2ccc(NC(=O)CCN3CCOCC3)cc2CC(=O)N([C@H](C)CO)C[C@H]1C,10.6%
20,C[C@H](CO)N1C[C@H](C)[C@@H](CN(C)Cc2ccc(C(F)(F)F)cc2)Oc2ccc(NC(=O)CCN3CCOCC3)cc2C1=O,-9.07%
21,COC(=O)c1c(-c2cccnc2)csc1NC(=O)c1cc(-c2ccc(C)o2)nc2ccccc12,-34.4%
22,Cc1ccc(NC(=O)CSc2nc3ccccc3s2)cc1[N+](=O)[O-],-10%
23,C[C@@H]1CN([C@@H](C)CO)C(=O)c2cccc(NS(=O)(=O)c3cn(C)cn3)c2O[C@H]1CN(C)Cc1ccc(Cl)c(Cl)c1,-17%
24,CC1(C)Cc2c(sc3ncn4nc(COc5ccc(Cl)cc5)nc4c23)C(C)(C)N1,6.06%
